Screening data as filed in PubChem.
VDR inhibitor: Inhibitors of the vitamin D receptor (VDR): qHTS; Vitamin D3 receptor (Homo sapiens), P11473; VDR-SRC2-3 peptide fluorescence polarization, 2 h; Potency, µM, usual class: inhibitors; 0.93% of 400,000 active; AID 504847, 2011
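Reagent solutions, kept cold and dark, are dispensed first; compounds are then pinned in at 23 nl, plates briefly spun, and incubated 2 h at ambient temperature. Inhibition of VDR–SRC2-3 peptide binding is read by fluorescence polarization.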
JMJD2A Tudor: qHTS Assay for Inhibitors of JMJD2A-Tudor Domain | AID 504339, 2011 | AlphaScreen JMJD2A-Tudor / H3K4me3 peptide binding | Potency, µM (top dose mostly 114 µM), hits mostly inhibitors | 4.4% of 390,000 active; note: nearly all actives have a fitted effect of over 50% in size
HP1b binding inh: HTS for Inhibitors of HP1-beta Chromodomain Interactions with Methylated Histone Tails; Potency, µM (titrated, usually from 114 µM), actives largely listed as inhibitors; AID 540317, 2011; AlphaScreen HP1-beta / biotin-H3K9me3 peptide binding; 0.56% of 390,000 active; Chromobox protein homolog 1 (Homo sapiens), P83916; note: nearly all actives have a fitted effect of over 70% in size
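AlphaScreen: HP1-beta (50 nM) preformed 30 min with biotin-H3(1-18)K9me3 peptide (50 nM) in PBS pH 7.4, 0.01% Tween-20. Compound added for 30 min at RT, then streptavidin donor/nickel chelate acceptor beads (10 ug/mL) for 30 min.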
PLK1 PBD inh: qHTS for Inhibitors of PLK1-PDB (polo-like kinase 1 - polo-box domain): Primary Screen; Serine/threonine-protein kinase PLK1 (Homo sapiens), P53350; 2.8% of 360,000 active; Potency, µM, actives largely listed as inhibitors; Plk1 PBD binding of FITC phosphopeptide, fluorescence polarization; note: series mostly up to about 57 µM; nearly all actives have a fitted effect of over 65% in size
BAZ2B inh: qHTS Assay for Inhibitors of BAZ2B; AlphaScreen BAZ2B-H3K14Ac peptide displacement; Bromodomain adjacent to zinc finger domain protein 2B (Homo sapiens), Q9UIF8; 4.4% of 360,000 active; Potency, µM (top dose mostly 114 µM), actives largely listed as inhibitors; note: nearly all actives have a fitted effect of over 60% in size
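In this displacement format the biotinylated H3(5-23) peptide acetylated at Lys14 serves as ligand at 50 nM, with BAZ2B at 50 nM in PBS pH 7.4 containing 0.01% Tween-20. Donor and acceptor beads are 10 ug/mL final.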
G9a inh: qHTS Assay for Inhibitors of Histone Lysine Methyltransferase G9a. Potency, µM (titrated, usually from 102 µM), actives largely listed as inhibitors. G9a H3K9 monomethylation, AlphaScreen, 2 h. 8.8% of 350,000 active; note: nearly all actives have a fitted effect of over 75% in size
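AlphaScreen detection with an anti-monomethyl H3K9 antibody quantified product after a 2 h room-temperature reaction containing 500 nM biotinylated H3K9 peptide, 20 µM SAM and 20 nM enzyme, which had been preincubated 15 min with compound.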
Hits are given with their value; [ ] = dose if it differs, or a comment. An excerpt weighted towards active compounds, which were near 11% of everything screened. Calls come from the whole dose curve; as a rule, active = well fitted curve in the direction sought with a large enough effect; inconclusive = small, poorly fitted or top-dose-only effect, or another doubt; inactive = no such curve, though single readings can be large; an effect the other way counts as inactive or inconclusive.

For CCOC(=O)C1CCN(Cc2cc(C(C)(C)C)c(O)c(C(C)(C)C)c2)CC1 the results were VDR inhibitor inactive, JMJD2A Tudor inactive, HP1b binding inh inactive, PLK1 PBD inh inconclusive, BAZ2B inh inactive and G9a inh 56µM.
`c1ccc(CNc2nc(NCc3ccco3)nc(N3CCOCC3)n2)cc1` gave VDR inhibitor inactive, JMJD2A Tudor inconclusive, HP1b binding inh inactive, PLK1 PBD inh 30µM and BAZ2B inh inconclusive.
Screening O=C(COc1ccccc1Cl)Nc1ccc(N2CCCC2)cc1 returned VDR inhibitor inactive, JMJD2A Tudor inconclusive, HP1b binding inh inactive, PLK1 PBD inh inactive, BAZ2B inh inactive and G9a inh 7.94µM.
Screening Cc1c(C(=O)OC2CCC(C)CC2)[nH]c2c1C(=O)CC(c1ccccc1Cl)C2 (configuration not stated) returned VDR inhibitor inconclusive, JMJD2A Tudor inactive, HP1b binding inh inactive, BAZ2B inh inactive and G9a inh inactive.
`COc1cccc(CN(C)Cc2c(O)ccc3ccccc23)c1` gave VDR inhibitor inactive, JMJD2A Tudor inactive, HP1b binding inh inactive, PLK1 PBD inh 17µM, BAZ2B inh inactive and G9a inh 8.9µM.
Screening O=C(NCCc1cccc(F)c1)C1CCN(S(=O)(=O)c2ccc(F)cc2)CC1 returned VDR inhibitor inactive, JMJD2A Tudor inactive, HP1b binding inh inactive, PLK1 PBD inh inactive, BAZ2B inh inactive and G9a inh inactive[2.33 µM].
COc1ccccc1OCCNC(=O)c1ccc(C)o1 was read as VDR inhibitor inactive, JMJD2A Tudor inactive, HP1b binding inh inactive, PLK1 PBD inh inactive, BAZ2B inh inactive and G9a inh inactive.
Screening COc1ccccc1NC(=O)c1ccc(N)cc1 returned VDR inhibitor inactive, JMJD2A Tudor inactive, HP1b binding inh inactive, PLK1 PBD inh inactive, BAZ2B inh inactive and G9a inh inconclusive.
COc1ccc(OC)c(NC(=O)CN2C(=O)CCc3cc(S(=O)(=O)N4CCCCC4)ccc32)c1 was read as VDR inhibitor inactive, JMJD2A Tudor inactive, HP1b binding inh inactive, BAZ2B inh inactive and G9a inh inactive[12.7 µM].
Screening CCCCN1CCC(=O)C(C(=O)OCC)=C1C(=O)OCC returned VDR inhibitor inactive, JMJD2A Tudor inactive, HP1b binding inh inactive and PLK1 PBD inh inactive.
Screening CO[C@]12C(COC(N)=O)C3=C(C(=O)C(C)=C(N)C3=O)N1CC1NC12 (some centres not stated) returned VDR inhibitor inactive and G9a inh inactive[2.33 µM].
CCN(CC)C(=O)C1=C(C)NC(=S)NC1c1ccc(C)s1 (configuration not stated) was read as VDR inhibitor inactive, JMJD2A Tudor inactive, HP1b binding inh inactive, PLK1 PBD inh inactive, BAZ2B inh inactive and G9a inh inactive.
`CC1CCCCC1NC(=O)COC(=O)c1c2c(nc3ccccc13)/C(=C\c1ccco1)CC2` (configuration not stated) gave VDR inhibitor inactive, JMJD2A Tudor 45µM, HP1b binding inh inconclusive and PLK1 PBD inh inconclusive.
Screening CCOc1ccc(C(=O)c2cn(Cc3ccc(Cl)cc3)c3cc(OC)c(OC)cc3c2=O)cc1 returned VDR inhibitor inactive, JMJD2A Tudor inactive, HP1b binding inh inactive, BAZ2B inh inactive and G9a inh inactive.
For COc1cccc(OCC(O)CN2CCN(C(c3ccccc3)c3ccccc3)CC2)c1 (configuration not stated) the results were VDR inhibitor inactive, JMJD2A Tudor inactive, HP1b binding inh inactive and PLK1 PBD inh inactive.
Cc1ccc(S(=O)(=O)NNC(=O)C2COc3ccccc3O2)cc1 (configuration not stated) was read as VDR inhibitor inactive, JMJD2A Tudor inactive, HP1b binding inh inactive, PLK1 PBD inh inactive, BAZ2B inh inactive and G9a inh inactive.
Screening COc1ccc2[nH]cc(CCNC(=O)c3ccc4ccccc4n3)c2c1 returned VDR inhibitor inactive, JMJD2A Tudor inconclusive, HP1b binding inh inactive, PLK1 PBD inh inactive, BAZ2B inh inconclusive and G9a inh 70.8µM.
For C=CCN(CC=C)S(=O)(=O)c1ncn[nH]1 the results were VDR inhibitor inactive, JMJD2A Tudor inactive, HP1b binding inh inactive, PLK1 PBD inh inactive, BAZ2B inh 79µM and G9a inh inconclusive.
O=C(CCn1c(=O)oc2ccccc21)NCCN1CCc2ccccc2C1 was read as VDR inhibitor inactive, JMJD2A Tudor 50µM, HP1b binding inh inactive, PLK1 PBD inh inactive, BAZ2B inh inactive and G9a inh inconclusive.
Cn1ccnc1C(O)(c1nnc(-c2ccccc2)o1)C(F)(F)F (configuration not stated) was read as VDR inhibitor inactive, JMJD2A Tudor inactive, HP1b binding inh inactive, PLK1 PBD inh inactive, BAZ2B inh inactive and G9a inh inconclusive.
`COc1ccccc1-n1cnnc1SCC(=O)c1c[nH]c2ccccc12` gave VDR inhibitor inconclusive, JMJD2A Tudor inactive, HP1b binding inh inactive, PLK1 PBD inh 26.7µM, BAZ2B inh inactive and G9a inh inactive.
Screening C=CCSc1n[nH]c2nc3c(c(=O)n12)C1(CCCC1)Cc1ccccc1-3 returned VDR inhibitor inactive, JMJD2A Tudor inactive, HP1b binding inh inactive, PLK1 PBD inh inconclusive, BAZ2B inh inactive and G9a inh 50µM.
COc1ccc(S(=O)(=O)Nc2nnc(C(C)C)s2)cc1 was read as VDR inhibitor inactive, JMJD2A Tudor inconclusive, HP1b binding inh inactive, PLK1 PBD inh inconclusive, BAZ2B inh inactive and G9a inh inconclusive.
Screening CC(OC(=O)CCN1C(=O)c2cccc([N+](=O)[O-])c2C1=O)C(=O)Nc1cc(Cl)cc(Cl)c1 (configuration not stated) returned VDR inhibitor inactive, JMJD2A Tudor inactive, HP1b binding inh inactive, PLK1 PBD inh inactive, BAZ2B inh inactive and G9a inh 25.1µM.
Nc1ccc(O)cc1 was read as VDR inhibitor 79.4µM, JMJD2A Tudor inconclusive and HP1b binding inh inactive.
`CCN1C(=NCCOC)N[C@@H](c2cccc(C(F)(F)F)c2)C(C(=O)OC)=C1C` gave VDR inhibitor inactive, JMJD2A Tudor 15.8µM, HP1b binding inh inactive, PLK1 PBD inh inactive and BAZ2B inh inconclusive.
`Cc1cccc(C(=O)Oc2c(Br)cc(Br)cc2/C=N/NC(=O)c2ccncc2)c1` gave VDR inhibitor inconclusive, JMJD2A Tudor inactive, HP1b binding inh inactive, PLK1 PBD inh 29.9µM, BAZ2B inh inactive and G9a inh inactive.
`Cc1ccc(NC(=O)N2CCC(n3c(C)nc4cccnc43)CC2)c(Cl)c1` gave VDR inhibitor inactive, JMJD2A Tudor inactive, HP1b binding inh inactive, BAZ2B inh inactive and G9a inh inactive.
CC(=O)/C(=N\Nc1ccccc1)Sc1nnc(-c2ccccc2)n1-c1ccccc1 was read as VDR inhibitor inactive, JMJD2A Tudor 31.6µM, HP1b binding inh inactive, PLK1 PBD inh inactive, BAZ2B inh inactive and G9a inh 10µM.
Screening Cc1cc(C)c2c(N)c(C(=O)N3CCCCCC3)sc2n1 returned VDR inhibitor inactive, JMJD2A Tudor 35.5µM, HP1b binding inh inactive, PLK1 PBD inh inconclusive, BAZ2B inh inconclusive and G9a inh inconclusive.
